PubChem BioAssay (Tox21)
Inconclusive results are not listed. Activity calls are given as the source filed them. Unless noted, calls follow the shape of the dose curve; as a rule, active = well fitted curve in the direction sought with a large enough effect in the repeat runs; inconclusive = weak or mixed curves; inactive = no such curve, though single readings can be large; an effect the other way counts as inactive or inconclusive.

How the values were obtained:
[1] = qHTS assay for small molecule agonists of the p53 signaling pathway (AID 651631; calls by dose curve; also: nearly all actives have a fitted effect of over 15% in size)
In short: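 Stably transfected HCT-116 cells (beta-lactamase behind p53 response elements) get compounds after a 5 h settling period; 16 h later at 37 °C, FRET substrate is loaded and fluorescence read after 2 h.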

[2] = qHTS assay for small molecules that induce genotoxicity in human embryonic kidney cells expressing luciferase-tagged ATAD5 (AID 651632); also: nearly all actives have a fitted effect of over 15% in size; also: potency is read from the fitted curve at half-maximal effect
In short: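 Quantitative HTS in HEK293T expressing luciferase-tagged ATAD5, whose levels rise upon DNA damage. Exposure ran 16 hr at 37C and 5% CO2, with luminescence read 30 min after Amplite addition at room temperature.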

[3] = qHTS assay for small molecule agonists of the p53 signaling pathway - cell viability (AID 651633; calls by dose curve;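 also: p53RE-bla HCT reporter cells with a stable beta-lactamase p53 reporter; series mostly up to about 83 µM; nearly all actives have a fitted effect of over 30% in size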)
In short: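 Viability counter-read: CellTiter-Glo luminescence (30 min, room temperature) in the same p53RE-bla plates. These plates had been exposed to compounds for 16 h at 37 C.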

[4] = qHTS assay for small molecule disruptors of the mitochondrial membrane potential - cell viability (AID 720634; calls by dose curve;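 also: human HepG2 liver cancer cells; series mostly up to about 83 µM; nearly all actives have a fitted effect of over 20% in size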)
In short: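 ATP-based luminescent viability readout (CellTiter-Glo, 30 min, room temperature) in HepG2 cells multiplexed with the m-MPI membrane potential dye; compound exposure lasted 1 hr at 37 C.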

[5] = qHTS assay to test for compound auto fluorescence at 590 nm (red) in HepG2 cells (AID 720674)
In short: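 1 hr compound incubation on HepG2 cells, 37 C, 5% CO2; plate read ex 540 nm / em 590 nm; intensities reported as Rose Bengal sodium equivalents.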

[6] = qHTS assay to test for compound auto fluorescence at 535 nm (green) in HepG2 cells (AID 720675)
[7] = qHTS assay to test for compound auto fluorescence at 460 nm (blue) in HEK293 cells (AID 720678)
In short: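 Blue-channel (Ex/Em 405/460 nm) intensity measured in HEK293 cultures after overnight compound exposure at 37C; signal expressed relative to triamterene. Cells plated 2,000 per well in 10% dialyzed FBS medium and allowed 4-5 hr to attach.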

[8] = qHTS assay to test for compound auto fluorescence at 590 nm (red) in HEK293 cells (AID 720679)
In short: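 Red-channel autofluorescence (Ex/Em 540/590 nm; Rose Bengal sodium reference) was measured after overnight 37C, 5% CO2 exposure of attached HEK293 cells, 2,000 per well in medium with 10% dialyzed FBS.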

[9] = qHTS assay for small molecules that induce genotoxicity in human embryonic kidney cells expressing luciferase-tagged ATAD5 - cell viability (AID 651634; calls by dose curve; also: nearly all actives have a fitted effect of over 25% in size)
In short: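 After 15.5 hr incubation with compound at 37C, 5% CO2, HEK293T ATAD5-luciferase cells received CellTiter-Fluor reagent; fluorescence intensity was quantified following 30 min at 37C.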

[10] = qHTS assay for small molecule disruptors of the mitochondrial membrane potential (AID 720635); also: potency is read from the fitted curve at half-maximal effect
In short: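 Mitochondrial membrane potential tracked with Mito-MPS dye, red aggregates (ex 540/em 590 nm) against green monomers (ex 490/em 535 nm). Compound treatment 1 hr at 37C, dye 30 min in HepG2.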
% is scaled to controls: 0 for no effect and ±100 for the full control effect.

CCCCCCCCCCCCCCCCN
inactive: Potency [1] | Potency [2] | Potency [3] | Potency [4] | outcome [5] | outcome [6] | Potency [7] | outcome [8]

Nc1ccc(F)cc1F
inactive: Potency [1] | Potency [2] | Potency [3] | Potency [9] | Potency [10] | outcome [5] | outcome [6] | Potency [7] | outcome [8]

CC(C)(C)NCC(O)COc1ccc(NC(=O)NC2CCCCC2)cc1 (stereo unspecified)
inactive: Potency [1] | Potency [2] | Potency [3] | Potency [9] | outcome [5] | outcome [6] | Potency [7]

CC(C)(O)C(=O)O
inactive: Potency [1] | Potency [2] | Potency [3] | Potency [9] | Potency [4] | outcome [6] | Potency [7] | outcome [8]

CO[C@@H]1COCC[C@@H]1N[C@@H]1CC[C@@](C(=O)N2CCc3ncc(C(F)(F)F)cc3C2)(C(C)C)C1
inactive: Potency [1] | Potency [2] | Potency [3] | Potency [9] | Potency [4] | outcome [6] | Potency [7]

CC(C)=CCCC(C)C=O (stereo unspecified)
inactive: Potency [1] | Potency [2] | Potency [3] | Potency [9] | outcome [6] | Potency [7] | outcome [8]

c1ccc(CCNc2nc(-c3ccccc3)cs2)cc1
inactive: Potency [1] | Potency [3] | Potency [9] | outcome [5] | outcome [6] | Potency [7] | outcome [8]
active: Potency [2] 3.35 µM | Potency [10] 10.6 µM

Cc1ccc(NC(=O)c2ccc(CN3CCN(C)CC3)cc2)cc1Nc1nccc(-c2cccnc2)n1
inactive: Potency [1] | Potency [2] | Potency [3] | Potency [4] | outcome [6] | Potency [7]

CNc1ccccc1
inactive: Potency [1] | Potency [2] | Potency [3] | Potency [9] | Potency [10] | outcome [5] | outcome [6] | Potency [7] | outcome [8]

CCc1c(C)[nH]c2c1C(=O)C(CN1CCOCC1)CC2 (stereo unspecified)
inactive: Potency [1] | Potency [2] | Potency [3] | Potency [4] | fluorescence, relative to Rose Bengal [5] 0.262% [at 18.6 µM] | fluorescence, % of fluorescein control [6] 0.0551% [at 18.6 µM] | fluorescence, % of triamterene [7] 0.0227% [at 18.6 µM]

Cc1ccccc1CCO
inactive: Potency [1] | Potency [2] | Potency [3] | Potency [9] | Potency [4] | outcome [5] | outcome [6] | Potency [7] | outcome [8]

CCOc1ccc(NC(C)=O)cc1N
inactive: Potency [1] | Potency [2] | Potency [3] | Potency [9] | Potency [4] | outcome [5] | outcome [6] | Potency [7] | outcome [8]

CC(C)Cc1nccs1
inactive: Potency [1] | Potency [2] | Potency [3] | Potency [4] | outcome [5] | outcome [6] | Potency [7]

CCCCCCCCCCCC(=O)OCC
inactive: Potency [1] | Potency [2] | Potency [3] | Potency [4] | Potency [10] | outcome [6] | Potency [7] | outcome [8]

CCCCCCCCCCCCN1CCOCC1
inactive: Potency [1] | Potency [2] | Potency [3] | Potency [4] | outcome [5] | outcome [6] | Potency [7] | outcome [8]

COC(=O)Cc1cccc2ccccc12
inactive: Potency [1] | Potency [2] | Potency [3] | Potency [4] | outcome [5] | outcome [6] | Potency [7] | outcome [8]

O=C1OC(=O)C2CC=CCC12 (stereo unspecified)
inactive: Potency [1] | Potency [2] | Potency [3] | Potency [9] | outcome [5] | outcome [6] | Potency [7] | outcome [8]

O=C(O)c1ccccc1[N+](=O)[O-]
inactive: Potency [1] | Potency [2] | Potency [3] | Potency [9] | outcome [5] | outcome [6] | Potency [7] | outcome [8]

CCCCCCCCCCCCCCCCCCCl
inactive: activation [1] -2.7% [at 8.3 µM] | activation [2] 2.16% [at 8.08 µM] | activity change, negative = cytotoxicity [3] -0.103% [at 8.08 µM] | activity change, negative = cytotoxicity [4] -4.97% [at 8.08 µM] | fluorescence, relative to Rose Bengal [5] -0.0738% [at 3.72 µM] | fluorescence, % of fluorescein control [6] 0.0105% [at 3.72 µM] | fluorescence, % of triamterene [7] 0.0349% [at 3.72 µM] | fluorescence, % of fluorescent control [8] -0.145% [at 3.72 µM]

O=C(O)c1cccc(C(=O)O)c1C(=O)O
inactive: Potency [1] | Potency [2] | Potency [3] | Potency [9] | outcome [5] | outcome [6] | Potency [7]

C(/C=C/C=C/Nc1ccccc1)=Nc1ccccc1
inactive: Potency [1] | Potency [2] | Potency [3] | Potency [9] | Potency [10] | outcome [5] | outcome [6] | Potency [7] | outcome [8]

O=C(Cl)c1cc(Cl)cc(Cl)c1
inactive: Potency [1] | Potency [2] | Potency [3] | Potency [9] | Potency [4] | outcome [6] | Potency [7] | outcome [8]

CCCCCCCCOCCCN
inactive: Potency [1] | Potency [2] | Potency [9] | Potency [4] | outcome [5] | outcome [6] | Potency [7] | outcome [8]

O=C(O)c1ccc2cc(O)ccc2c1
inactive: Potency [1] | Potency [2] | Potency [9] | outcome [5] | outcome [6] | Potency [7] | outcome [8]

CCc1ccc2c(c1)C(=O)c1ccccc1C2=O
inactive: Potency [1] | Potency [9] | outcome [5] | outcome [6] | Potency [7] | outcome [8]
active: Potency [2] 12.2 µM

CC1(C)C(=O)NC(=O)N1CO
inactive: Potency [1] | Potency [2] | Potency [3] | Potency [10] | outcome [5] | outcome [6] | Potency [7] | outcome [8]

O=C(O)c1c2ccccc2cc2ccccc12
inactive: Potency [1] | Potency [2] | Potency [9] | Potency [4] | Potency [10] | outcome [5] | outcome [6] | Potency [7] | outcome [8]

CCCCCCC/C=C/C=O
inactive: Potency [1] | Potency [2] | Potency [3] | outcome [5] | outcome [6] | Potency [7] | outcome [8]

C=C[Si]1(C)O[Si](C)(C=C)O[Si](C)(C=C)O[Si](C)(C=C)O1 (stereo unspecified)
inactive: Potency [1] | Potency [2] | Potency [9] | outcome [6] | Potency [7] | outcome [8]
